Experiment [1] is described as follows: A CellTox Green Cytotoxicity Assay to monitor cytotoxicity in HEK293 cells - 40 hour (AID 1224871). Further: nearly all actives have a fitted effect of over 45% in size. The gist of the method:
(§1)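 Read-out: fluorescence of a cell-impermeant cyanine dye staining DNA of dead cells, proportional to cytotoxicity. HEK293, 600 cells/well with reagent, compound (23 nL DMSO) added after 5 h; reads at 0, 8, 16, 24, 32, 40 h.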

Experiment [2] in a line: qHTS RealTime-Glo MT Cell Viability Assay in HEK293 cells - 16 hour (AID 1224872). Further: top concentration of the series differs between compounds; nearly all actives have a fitted effect of over 50% in size. The gist of the method: (§2)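 Luminescence generated by NanoLuc from substrate produced by living HEK293 cells served as the viability signal. Each value reflects the reading at its stated time point during continuous 40 h compound exposure at 37 C.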
(qHTS replaces the single test concentration by a dilution series.)

Experiment [3] in a line: qHTS RealTime-Glo MT Cell Viability Assay in HepG2 cells - 8 hour (AID 1224873). Further: nearly all actives have a fitted effect of over 55% in size. The procedure, abridged:
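Real-time viability: cells seeded at 600 per well together with NanoLuc and cell-permeant prosubstrate, compounds added after 5 h incubation. Luminescence tracked at 0, 8, 16, 24, 32 and 40 h of exposure.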

A short description of experiment [4]: qHTS RealTime-Glo MT Cell Viability Assay in HEK293 cells - 40 hour (AID 1224874). Further: nearly all actives have a fitted effect of over 50% in size. Further: potency means the concentration at half of the fitted maximal effect. As to conditions: RealTime-Glo luminescence; max response: hits give low values. The procedure, abridged:
(§3)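 Luminescence readout at each listed time point; HEK293, 600 cells/well, RealTime-Glo MT reagent added with cells; compounds pinned (23 nL in DMSO) after 5 h at 37 C; continuous culture at 37 C.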

A short description of experiment [5]: A CellTox Green Cytotoxicity Assay to monitor cytotoxicity in HEK293 cells - 24 hour (AID 1224875). Further: series mostly up to about 77 µM; nearly all actives have a fitted effect of over 45% in size. The procedure, abridged:
as §1

Experiment [6] in a line: A CellTox Green Cytotoxicity Assay to monitor cytotoxicity in HepG2 cells - 16 hour (AID 1224876). Further: nearly all actives have a fitted effect of over 45% in size. The procedure, abridged:
(§4)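 HepG2, 600 cells/well premixed w/ CellTox Green; 5 h settle, 37 C/5% CO2; pintool cpd add (DMSO); 37 C, 40 h; fluorescence read at 0, 8, 16, 24, 32, 40 h.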

A short description of experiment [7]: qHTS RealTime-Glo MT Cell Viability Assay in HepG2 cells - 32 hour (AID 1224877). Further: nearly all actives have a fitted effect of over 55% in size. The gist of the method: (§5)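 Tox21 10K library screened in qHTS format on HepG2 cells carrying RealTime-Glo reagents. Compounds were added after a 5 h preincubation, and the luminescent signal from continuous culture was measured repeatedly during 40 h treatment.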
Experiment [8] in a line: A CellTox Green Cytotoxicity Assay to monitor cytotoxicity in HepG2 cells - 24 hour (AID 1224878). Further: nearly all actives have a fitted effect of over 45% in size. Further: potency means the concentration at half of the fitted maximal effect. The gist of the method:
as §4

Experiment [9] in a line: A CellTox Green Cytotoxicity Assay to monitor cytotoxicity in HepG2 cells - 40 hour (AID 1224879). Further: nearly all actives have a fitted effect of over 40% in size. Further: potency means the concentration at half of the fitted maximal effect. The gist of the method: as §4
Experiment [10] can be described thus: qHTS RealTime-Glo MT Cell Viability Assay in HEK293 cells - 0 hour (AID 1224880). The procedure, abridged:
as §3

A short description of experiment [11]: A CellTox Green Cytotoxicity Assay to monitor cytotoxicity in HepG2 cells - 0 hour (AID 1224882). Further: nearly all actives have a fitted effect of over 35% in size. The gist of the method:
as §4

A short description of experiment [12]: A CellTox Green Cytotoxicity Assay to monitor cytotoxicity in HepG2 cells - 32 hour (AID 1224883). Further: nearly all actives have a fitted effect of over 50% in size. Further: potency means the concentration at half of the fitted maximal effect. The procedure, abridged:
as §4

A short description of experiment [13]: A CellTox Green Cytotoxicity Assay to monitor cytotoxicity in HEK293 cells - 8 hour (AID 1224884). Further: nearly all actives have a fitted effect of over 35% in size. The gist of the method:
as §1

Experiment [14] in a line: qHTS RealTime-Glo MT Cell Viability Assay in HepG2 cells - 16 hour (AID 1224885). Further: nearly all actives have a fitted effect of over 50% in size. The procedure, abridged: as §5
Experiment [15] is described as follows: qHTS RealTime-Glo MT Cell Viability Assay in HEK293 cells - 24 hour (AID 1224886). Further: nearly all actives have a fitted effect of over 50% in size. Further: potency means the concentration at half of the fitted maximal effect. The gist of the method: as §2
Experiment [16] can be described thus: qHTS RealTime-Glo MT Cell Viability Assay in HEK293 cells - 8 hour (AID 1224887). The procedure, abridged: as §3
Experiment [17] can be described thus: A CellTox Green Cytotoxicity Assay to monitor cytotoxicity in HEK293 cells - 16 hour (AID 1224888). Further: nearly all actives have a fitted effect of over 35% in size. The gist of the method:
as §1

Experiment [18] in a line: qHTS RealTime-Glo MT Cell Viability Assay in HepG2 cells - 0 hour (AID 1224889). Further: nearly all actives have a fitted effect of over 50% in size. The procedure, abridged:
as §5

Experiment [19] can be described thus: A CellTox Green Cytotoxicity Assay to monitor cytotoxicity in HepG2 cells - 8 hour (AID 1224890). Further: nearly all actives have a fitted effect of over 45% in size. The gist of the method: as §4
A short description of experiment [20]: A CellTox Green Cytotoxicity Assay to monitor cytotoxicity in HEK293 cells - 32 hour (AID 1224881). Further: nearly all actives have a fitted effect of over 40% in size. The gist of the method:
as §1

Several values for one entry are separate records, joined by “and”; a condition that tells them apart may be missing. Equal entries are not always repeated. Values without a mark were called inactive. Records with an inconclusive call do not appear. Activity calls are given as the source filed them. The call rests on the fitted dose curve; in most records, active means well fitted curve in the direction sought with a large enough effect in the repeat runs; inconclusive means weak or mixed curves; inactive means no such curve, though single readings can be large; an effect the other way counts as inactive or inconclusive.

Consider 13 molecules from PubChem BioAssay (Tox21).
On the % scale 0 is the no-effect control and ±100 the full control effect.

Regarding `O=c1cc[nH]c(=O)[nH]1`, the Potency entry in experiment [1], in experiment [2], in experiment [5], in [6], in [8] and in experiment [9] was “inactive” throughout. The Potency entry in [10], in experiment [11], in experiment [12], in [13], in [14] and in experiment [15] was “inactive” in each case. For the same molecule, the Potency entry in [16], in experiment [17], in experiment [18] and in [19] was “inactive” each time. The outcome in [3] and in experiment [7] was inactive. For the same molecule, the max response in [4] was -9.27% and 1.51%.

For the molecule `Cc1cccc(C)c1O`, the Potency result in [1], in experiment [2], in experiment [5], in experiment [6], in [8] and in experiment [9] was “inactive” each time. For the same molecule, the Potency result in [10], in experiment [20], in experiment [11], in experiment [12], in experiment [13] and in experiment [14] was “inactive” throughout. In addition, the Potency result in [15], in [17], in experiment [18] and in experiment [19] was “inactive” throughout. Also, the molecule was classed as inactive in experiment [3] and in [7]. In experiment [4], the max response is 9.86% and 0.971%.

Turning to `NC(N)=NC(N)=NCCc1ccccc1`, the Potency entry in [1], in [2], in [5], in [6], in experiment [8] and in [9] was “inactive” in each case. Further, the Potency result in experiment [10], in [11], in [12], in experiment [13], in experiment [14] and in experiment [15] was “inactive” each time. The Potency result in experiment [16], in experiment [17], in [18] and in [19] was “inactive” in each case. For the same molecule, the result in experiment [3] and in experiment [7] was inactive. Also, the Potency in experiment [4] was 6.16 µM (active).

`Cc1ccc(O)c(-n2nc3ccccc3n2)c1`: the Potency result in [1], in experiment [2], in experiment [5], in experiment [6], in experiment [8] and in experiment [9] was “inactive” each time. Further, the Potency entry in [10], in [11], in [12], in experiment [13], in experiment [14] and in [15] was “inactive” each time. The Potency entry in [17], in experiment [18] and in experiment [19] was “inactive” throughout. In addition, the result in experiment [3] and in experiment [7] was inactive. Also, the max response in experiment [4] is -4.85% and -18.6% and -8.22%.

With `CCCCCCCCCCCCCCCCCC(=O)OCC(O)CO` (centres undefined), the Potency result in experiment [1], in [2], in [5], in experiment [6], in experiment [8] and in experiment [9] was “inactive” throughout. For the same molecule, the Potency entry in [10], in experiment [11], in experiment [12], in experiment [13], in experiment [14] and in experiment [15] was “inactive” each time. Also, the Potency result in experiment [17], in experiment [18] and in experiment [19] was “inactive” throughout. In addition, the result in experiment [3] and in experiment [7] was inactive. In addition, in experiment [4], the max response is 10.4% and 6.82% and 1.48%.

Turning to `CC(O)COc1ccccc1` (centres undefined), the Potency entry in [1], in [2], in [5], in [6], in [8] and in experiment [9] was “inactive” throughout. Moreover, the Potency entry in experiment [10], in experiment [11], in experiment [12], in experiment [13], in experiment [14] and in experiment [15] was “inactive” throughout. Besides, the Potency result in experiment [16], in [17], in experiment [18] and in experiment [19] was “inactive” each time. Moreover, the outcome in experiment [3] and in [7] was inactive. In experiment [4], the max response was 1.14% and -0.457% and -1.74%.

Turning to `Nc1cccc(N)c1`, the Potency result in [1], in [2], in experiment [5], in experiment [6], in experiment [8] and in experiment [9] was “inactive” each time. The Potency entry in [10], in experiment [11], in [12], in [13], in experiment [14] and in [15] was “inactive” in each case. The Potency entry in [17], in experiment [18] and in experiment [19] was “inactive” each time. Besides, the result in [3] and in [7] was inactive. In addition, in [4], the max response was 6.95% and 5.34% and 0.651%.

Regarding `CCN(CC)CCOC(=O)c1ccc(N)cc1`, the Potency result in experiment [1], in experiment [2], in [5], in [6], in [8] and in experiment [9] was “inactive” throughout. The Potency entry in [10], in experiment [11], in experiment [12], in [13], in experiment [14] and in experiment [15] was “inactive” in each case. Moreover, the Potency entry in [17], in [18] and in experiment [19] was “inactive” throughout. Moreover, the molecule was called inactive in [3] and in [7]. In experiment [4], the max response is -6.53% and -0.799%.

Consider `Nc1ccc(N=Nc2ccccc2)c(N)n1`, for which the Potency result in [1], in [5], in [6], in [10], in [20] and in experiment [11] was “inactive” each time. Besides, the Potency result in experiment [13], in experiment [14], in experiment [17], in experiment [18] and in [19] was “inactive” throughout. Besides, the molecule was classed as inactive in [3] and in experiment [7]. Besides, the Potency was 24.7 µM (active) and 24.5 µM (active) in experiment [4]; 34.9 µM (active) and 17.4 µM (active) in [8]; 34.9 µM (active) and 17.4 µM (active) and 26.8 µM (active) in [9]; 31.1 µM (active) and 17.4 µM (active) in experiment [12]; 39.1 µM (active) and 24.5 µM (active) in experiment [15].

On to `CCOC(=O)C(C)(C)Oc1ccc(Cl)cc1`, for which the Potency result in [1], in experiment [2], in experiment [5], in experiment [6], in experiment [8] and in experiment [9] was “inactive” in each case. For the same molecule, the Potency result in experiment [10], in experiment [11], in [12], in [13], in experiment [14] and in [15] was “inactive” throughout. Also, the Potency result in [17], in [18] and in experiment [19] was “inactive” in each case. Also, the molecule was called inactive in [3] and in experiment [7]. Further, the max response in experiment [4] was 0.886% and 6.32% and -3.11%.

With `CCCCOCCOCCSC#N`, the Potency entry in [1], in experiment [2], in experiment [5], in experiment [6], in [8] and in experiment [9] was “inactive” each time. For the same molecule, the Potency entry in [10], in [11], in experiment [12], in experiment [13], in experiment [14] and in experiment [15] was “inactive” in each case. The Potency entry in experiment [17], in experiment [18] and in [19] was “inactive” in each case. For the same molecule, the result in [3] and in [7] was inactive. For the same molecule, the max response in experiment [4] is 7.99% and 2.19%.

Regarding `COCCOCCOC`, the Potency result in [1], in experiment [2], in experiment [5], in experiment [6], in [8] and in [9] was “inactive” throughout. Moreover, the Potency result in [10], in [11], in [12], in experiment [13], in [14] and in experiment [15] was “inactive” throughout. Further, the Potency entry in [17], in experiment [18] and in [19] was “inactive” throughout. The outcome in experiment [3] and in [7] was inactive. Also, the max response in experiment [4] is 13% and 10.3%.

Consider `O=C1OC(c2ccc(O)cc2)(c2ccc(O)cc2)c2ccccc21`, for which the Potency entry in experiment [1], in [2], in experiment [5], in [6], in [8] and in [9] was “inactive” throughout. The Potency entry in experiment [10], in experiment [11], in experiment [12], in experiment [13], in experiment [14] and in experiment [15] was “inactive” throughout. In addition, the Potency result in experiment [16], in experiment [17], in [18] and in experiment [19] was “inactive” each time. In addition, the result in [3] and in experiment [7] was inactive. In addition, the max response in experiment [4] was -0.757%.
